# According to PubChem BioAssay (NCI):
# Where “and” joins values, the source holds several entries; their conditions need not be identical. Identical values can stand only once. The panel holds about 83,000 compounds, 20% with a hit somewhere; the sample as a whole holds those more often.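 Values shown are percent growth following 48 h exposure of cells in 96-well plates to a single concentration of compound; below 10 was considered active.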 Calls of active or inactive are those of the source.
# System: MALME-3M melanoma
# Assay: NCI-60 one-dose screen, 48 h (100 = growth as untreated, 0 = no growth, -100 = all killed)
# Conditions: 10 µM unless noted
row,Compound,growth
1,O=C(CSc1nc2ccccc2c(=O)[nH]1)Nc1ccccc1C(=O)O,79.4% (inactive)
2,Cn1cc(-c2cc(N)n3nc(-c4c[nH]c5ccccc45)cc3n2)c2ccccc21,-94.8% (active)
3,Cc1cccc(/C=C/c2ccc(NC(=S)NCCCCN(C)C)cc2)c1,-96.1% (active)
4,Cc1ccc(N=Nc2c(N)nn3c(-c4cc5ccccc5oc4=O)ccnc23)cc1,67.1% (inactive)
5,O=C(Nc1nc2ccccc2s1)Nc1ccccc1Cl,79.7% (inactive)
6,COc1ccc(NC(=O)CSc2nnc(-c3ccc(-c4nc5ccc(Cl)cc5[nH]4)cc3)o2)cc1,0.449% (active)
7,O=C1Nc2cc(-c3ccc(NS(=O)(=O)c4ccc(C(F)(F)F)cc4)cc3)ccc2/C1=C/c1ccc[nH]1,63.3% (inactive)
8,COc1ccc(Nc2nnc(-c3c[nH]c4ccccc34)o2)cc1,79.5% (inactive)
9,Cn1cc(-c2cc(N)n3nc(-c4c[nH]c5ccc(F)cc45)cc3n2)c2cccnc21,-93% (active)
10,O=C(NN1C(=O)/C(=C/C=C/c2ccc([N+](=O)[O-])o2)SC1=S)c1ccc([N+](=O)[O-])cc1,-91.3% (active)
11,CN1C(=O)/C(=C/c2ccco2)S/C1=N/c1nccs1,118% (inactive)
12,N#C/C(=C/c1ccc([N+](=O)[O-])cc1)c1nnc(NC(=O)c2ccc(-n3c(=O)[nH]c4ccccc4c3=O)cc2)s1,91.6% (inactive)
13,O=C(CSc1nnc(-c2ccc(-c3nc4ccc(Cl)cc4[nH]3)cc2)o1)Nc1ccccc1,2.32% (active)
14,Cc1cccc(NCC(=O)N2CCN(c3ncnc4c3cnn4-c3ccccc3)CC2)c1,72.8% (inactive)
15,O=C(N/N=C/c1ccc(Br)o1)c1[nH]c2ccc(Br)cc2c1-c1ccccc1,0.448% (active)
16,CCCCCCCCc1ccc(C(=O)Nc2ccc(C)c(OP(=O)(O)O)c2)cc1,102% (inactive)
17,Cn1cc(-c2cc3nc(-c4cn(C)c5ncc(Br)cc45)cc(N)n3n2)c2cc(F)ccc21,8.23% (active)
18,O=C1Nc2ccccc2/C1=C/C(=O)c1cc2ccccc2oc1=O,10.9% (inactive)
19,c1n[nH]cc1-c1nc2ccc3cn[nH]c3c2c2c1CCCC2,72.9% (inactive)

row,Compound,growth
1,CN1C(=O)C(O)(CC(=O)c2cc3ccccc3oc2=O)c2ccccc21 (stereo unspecified),94.7% (inactive)
2,O=C(CCl)Nc1ccc(C(=O)/C=C/c2cc3ccccc3nc2Cl)cc1,-87.2% (active) and 48.9% (inactive)
3,Cc1cc(C2(c3cc(C)c(OCC(O)CNc4c(C)n(C)n(-c5ccccc5)c4=O)cc3C(C)C)OC(=O)c3ccccc32)c(C(C)C)cc1OCC(O)CNc1c(C)n(C)n(-c2ccccc2)c1=O (stereo unspecified),26.3% (inactive)
4,Cn1cc(-c2cc(N)n3nc(-c4c[nH]c5ccccc45)cc3n2)c2cc(Br)ccc21,-76.9% (active)
5,CCC(=O)c1c2c(c3ccc4c5ccccc5ccc4n13)C(=O)c1ccccc1C2=O,-87.5% (active)
6,CS(=O)(=O)Nc1cc(-c2ccc3ncnc(Nc4ccc(OCc5cccnc5)c(Cl)c4)c3c2)cnc1Cl,-34.8% (active)
7,Cn1cc(-c2cc(N)n3nc(-c4c[nH]c5ccccc45)cc3n2)c2cc(Cl)ccc21,-78% (active)
8,COc1ccc(N=Nc2c(N)nn3c(N)c(C#N)c(-c4ccc(C)cc4)nc23)cc1,93.7% (inactive)
9,COc1ccc(C(=O)/C=C/c2ccc3c(c2)OCCO3)cc1S(N)(=O)=O,88.3% (inactive)
10,CCCCC[C@@H]1C/C=C(\C)[C@@H](O)C(C)(C)C(=O)[C@@H](C)/C=C(\C)[C@@H]2C[C@H](O)C[C@](O)(CC(=O)O1)O2,34.9% (inactive)
11,CC(C)(C)c1ccc(OCc2nc3ccccc3n2-c2cccc(N)c2)cc1,48.7% (inactive) and 101% (inactive)
12,O=C1/C(=C/c2cnc(-c3ccccc3)s2)SC(=S)N1Cc1ccc2c(c1)OCO2,70.2% (inactive)
13,COc1ccc(NC2=C(I)C(=O)C(C)=C(C)C2=O)cc1,77.7% (inactive)
14,COc1ccc(-c2nnc3c(/C=C/c4ccc(Br)cc4)nc4ccccc4n23)cc1,-39.4% (active)
15,C[C@H]1[C@@H](CC(=O)N[C@@H](Cc2coc3ccccc23)B(O)O)O[C@@H]2OC3(C)CC[C@H]4[C@H](C)CC[C@@H]1[C@@]24O3,-41.6% (active)
16,O=C(NNC(=S)NC(=O)c1ccccc1)c1ccc(OCc2nc3ccc(Cl)cc3[nH]2)cc1,-75.4% (active)
17,CC1=C(C)C(=O)C(NCCN2CCOCC2)=C(Br)C1=O,-69% (active)
18,N#Cc1ccc(C(=O)NNC(=O)CSc2nc3sc4c(c3c(=O)n2-c2ccc(Cl)cc2)CCCC4)cc1,39.5% (inactive)
19,CCCCCCCOc1ccc(S(=O)(=O)Nc2ccc(C)c(F)c2C(=O)O)cc1,91.3% (inactive)

# System: MDA-MB-231 breast
# Assay: as above
# Conditions: 10 µM unless noted
row,Compound,growth
1,O=C(CSc1nc2ccccc2c(=O)[nH]1)Nc1ccccc1C(=O)O,94.6% (inactive)
2,Cn1cc(-c2cc(N)n3nc(-c4c[nH]c5ccccc45)cc3n2)c2ccccc21,-89.8% (active)
3,Cc1cccc(/C=C/c2ccc(NC(=S)NCCCCN(C)C)cc2)c1,-94.4% (active)
4,Cc1ccc(N=Nc2c(N)nn3c(-c4cc5ccccc5oc4=O)ccnc23)cc1,30.7% (inactive)
5,O=C(Nc1nc2ccccc2s1)Nc1ccccc1Cl,51.9% (inactive)
6,COc1ccc(NC(=O)CSc2nnc(-c3ccc(-c4nc5ccc(Cl)cc5[nH]4)cc3)o2)cc1,-30.2% (active)
7,O=C1Nc2cc(-c3ccc(NS(=O)(=O)c4ccc(C(F)(F)F)cc4)cc3)ccc2/C1=C/c1ccc[nH]1,66.7% (inactive)
8,COc1ccc(Nc2nnc(-c3c[nH]c4ccccc34)o2)cc1,64.7% (inactive)
9,Cn1cc(-c2cc(N)n3nc(-c4c[nH]c5ccc(F)cc45)cc3n2)c2cccnc21,-85.9% (active)
10,O=C(NN1C(=O)/C(=C/C=C/c2ccc([N+](=O)[O-])o2)SC1=S)c1ccc([N+](=O)[O-])cc1,-99.7% (active)
11,CN1C(=O)/C(=C/c2ccco2)S/C1=N/c1nccs1,109% (inactive)
12,N#C/C(=C/c1ccc([N+](=O)[O-])cc1)c1nnc(NC(=O)c2ccc(-n3c(=O)[nH]c4ccccc4c3=O)cc2)s1,89.5% (inactive)
13,O=C(CSc1nnc(-c2ccc(-c3nc4ccc(Cl)cc4[nH]3)cc2)o1)Nc1ccccc1,-52% (active)
14,Cc1cccc(NCC(=O)N2CCN(c3ncnc4c3cnn4-c3ccccc3)CC2)c1,65% (inactive)
15,O=C(N/N=C/c1ccc(Br)o1)c1[nH]c2ccc(Br)cc2c1-c1ccccc1,-73.4% (active)
16,CCCCCCCCc1ccc(C(=O)Nc2ccc(C)c(OP(=O)(O)O)c2)cc1,97.3% (inactive)
17,Cn1cc(-c2cc3nc(-c4cn(C)c5ncc(Br)cc45)cc(N)n3n2)c2cc(F)ccc21,-42.1% (active)
18,O=C1Nc2ccccc2/C1=C/C(=O)c1cc2ccccc2oc1=O,97.6% (inactive)
19,c1n[nH]cc1-c1nc2ccc3cn[nH]c3c2c2c1CCCC2,58.3% (inactive)

row,Compound,growth
1,CN1C(=O)C(O)(CC(=O)c2cc3ccccc3oc2=O)c2ccccc21 (stereo unspecified),91.8% (inactive)
2,O=C(CCl)Nc1ccc(C(=O)/C=C/c2cc3ccccc3nc2Cl)cc1,-91.6% (active) and 63.6% (inactive)
3,Cc1cc(C2(c3cc(C)c(OCC(O)CNc4c(C)n(C)n(-c5ccccc5)c4=O)cc3C(C)C)OC(=O)c3ccccc32)c(C(C)C)cc1OCC(O)CNc1c(C)n(C)n(-c2ccccc2)c1=O (stereo unspecified),-36.5% (active)
4,Cn1cc(-c2cc(N)n3nc(-c4c[nH]c5ccccc45)cc3n2)c2cc(Br)ccc21,-89.3% (active)
5,CCC(=O)c1c2c(c3ccc4c5ccccc5ccc4n13)C(=O)c1ccccc1C2=O,83% (inactive)
6,CS(=O)(=O)Nc1cc(-c2ccc3ncnc(Nc4ccc(OCc5cccnc5)c(Cl)c4)c3c2)cnc1Cl,-57.9% (active)
7,Cn1cc(-c2cc(N)n3nc(-c4c[nH]c5ccccc45)cc3n2)c2cc(Cl)ccc21,-85.5% (active)
8,COc1ccc(N=Nc2c(N)nn3c(N)c(C#N)c(-c4ccc(C)cc4)nc23)cc1,42.4% (inactive)
9,COc1ccc(C(=O)/C=C/c2ccc3c(c2)OCCO3)cc1S(N)(=O)=O,86.5% (inactive)
10,CCCCC[C@@H]1C/C=C(\C)[C@@H](O)C(C)(C)C(=O)[C@@H](C)/C=C(\C)[C@@H]2C[C@H](O)C[C@](O)(CC(=O)O1)O2,83.4% (inactive)
11,CC(C)(C)c1ccc(OCc2nc3ccccc3n2-c2cccc(N)c2)cc1,53.4% (inactive) and 106% (inactive)
12,O=C1/C(=C/c2cnc(-c3ccccc3)s2)SC(=S)N1Cc1ccc2c(c1)OCO2,76.9% (inactive)
13,COc1ccc(NC2=C(I)C(=O)C(C)=C(C)C2=O)cc1,-8.44% (active)
14,COc1ccc(-c2nnc3c(/C=C/c4ccc(Br)cc4)nc4ccccc4n23)cc1,81.9% (inactive)
15,C[C@H]1[C@@H](CC(=O)N[C@@H](Cc2coc3ccccc23)B(O)O)O[C@@H]2OC3(C)CC[C@H]4[C@H](C)CC[C@@H]1[C@@]24O3,-68.3% (active)
16,O=C(NNC(=S)NC(=O)c1ccccc1)c1ccc(OCc2nc3ccc(Cl)cc3[nH]2)cc1,-71.2% (active)
17,CC1=C(C)C(=O)C(NCCN2CCOCC2)=C(Br)C1=O,-6.27% (active)
18,N#Cc1ccc(C(=O)NNC(=O)CSc2nc3sc4c(c3c(=O)n2-c2ccc(Cl)cc2)CCCC4)cc1,3.65% (active)
19,CCCCCCCOc1ccc(S(=O)(=O)Nc2ccc(C)c(F)c2C(=O)O)cc1,96% (inactive)
